Cdc25B inh = inhibitors of Cdc25B phosphatase catalytic domain, primary screen, biochemical, OMFP fluorescence; M-phase inducer phosphatase 2 (Homo sapiens), P30305; recombinant Cdc25B, OMFP fluorescence Ex485/Em525; inhibition, %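 (compounds tested at 10 µM final in the well)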; 65,000 tested, 0.1% active; AID 368, 2006; in the data active means inhibition above about 50%
LYP act = LYP phosphatase activators, primary screen, biochemical, DiFMUP fluorescence, 2 µM | Tyrosine-protein phosphatase non-receptor type 22 (Homo sapiens), Q9Y2R2 | 96,000 tested, 0.11% active | activation, % at 2 µM | recombinant LYP; 0 = plate median, 100 = signal doubled;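 active means activation at 2 µM above a set limit, the mean plus 5 SD, cut at about 37% in these data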
FXIa inh mix = FXIa protease inhibitors in compound pools, primary screen, biochemical, 10-compound mixtures. Coagulation factor XI (Homo sapiens), P03951. purified FXIa, fluorogenic substrate, pooled mixtures. inhibition, % at 5 µM. 62,000 tested, 0.19% active;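 further: each value is inhibition by a whole ten-compound pool holding the compound; 0% = enzyme with no mixture and 100% = wells lacking enzyme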
LYP inh 2 = PTPN22 phosphatase inhibitors, primary screen, biochemical, DiFMUP fluorescence, 2 µM; recombinant LYP catalytic domain; inhibition, % at 2 µM; 96,000 tested, 0.21% active; Tyrosine-protein phosphatase non-receptor type 22 (Homo sapiens), Q9Y2R2;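 active means inhibition at 2 µM at or above a set limit, the screen mean plus 3 SD, cut at about 24% in these data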;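 further: 0% = DMSO with enzyme and 100% = enzyme fully blocked by orthovanadate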
FXIIa mix inh = human factor XIIa inhibitors, primary screen, biochemical, pooled compound mixtures, fluorogenic substrate | 62,000 tested, 0.2% active | AID 684, 2007 | purified FXIIa | inhibition, % at 5 µM;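 further: 0% = enzyme without compound and 100% = no enzyme blank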
DUSP1 inh = MKP-1 phosphatase inhibitors, primary screen, biochemical, in vitro; recombinant MKP-1, OMFP hydrolysis fluorescence; inhibition, %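 (compounds tested at a single concentration somewhere between 10 and 100 µM)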; 65,000 tested, 0.15% active;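 active means inhibition above about 50%, limit read from the data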;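 further: 0% = DMSO max control wells and 100% = wells with enzyme stopped by NaOH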
Redox H2O2 = redox cycling hydrogen peroxide production, dose response, artefact control, biochemical, probe assessment | shares compounds with DUSP1 inh | EC50, µM | 60 tested, under 10 active | AID 672, 2007 | Redox cycling H2O2 generation, DTT, phenol red/HRP; call rule not given here
LYP act confirm = retest of PTPN22 activators, confirmation, biochemical, DiFMUP fluorescence, single concentration. Recombinant LYP, activation; zero set by plate's median compound well. shares compounds with LYP act. 100 tested, under 10 active. activation, % at 2 µM; call rule not given here
Active calls of the source: *; . = no result shown. This is a sample that favours compounds with a hit; in the whole collection about 0.63% have one here. Unless noted, no stated cut-off is given here; in the data, active means inhibition above about 20% (passing the limit was not always enough); inactive means the rest.

SMILES | Cdc25B inh | LYP act | FXIa inh mix | LYP inh 2 | FXIIa mix inh | DUSP1 inh | LYP act confirm | others
O=C(Nc1ccc(N2CCCC2)c(Cl)c1)c1ccc2c(c1)OCCO2 | . | 13 | . | -14 | . | . | .
CCOC(=O)C(Oc1ccc2c(-c3ccc(OC)cc3)cc(=O)oc2c1C)c1ccccc1 (stereo unspecified) | . | 44* | . | -38 | . | . | -10
COc1ccc(C(C)(C)C)cc1NC(=O)c1c(C)noc1C | -3 | -5 | 15 | 2 | -18 | 24 | .
CCn1c(SCC(=O)Nc2ccc3c(c2)c2ccccc2n3CC)nnc1-c1ccco1 | 24 | -11 | 3 | 14 | -2 | 64* | . | Redox H2O2=>50
O=C1c2ccccc2C(=O)N1c1n[nH]c(CCc2ccccc2)n1 | -7 | 43* | 1 | -49 | 2 | 11 | -4
COc1cccc(SCc2noc(C(=O)NCC3CCCO3)c2C(=O)O)c1 (stereo unspecified) | . | 54* | . | -49 | . | . | 2
CCCCCNC(=O)c1ccc2c(=O)[nH]c3c(C(=O)NCC4CCCO4)sc(=S)n3c2c1 (stereo unspecified) | -4 | -6 | 0 | 5 | -4 | 55* | . | Redox H2O2=>50
CCn1c(C)cc(/C=C2\SC(=O)N(CC(=O)Nc3ccc(C)c(C)c3)C2=O)c1C | . | -2 | . | 4 | . | . | .
CCOC(=O)c1c(-c2ccc(OC)cc2)csc1NC(=O)CSc1ccccc1 | . | 0 | . | -4 | . | . | .
O=C(CN1CCC(NC(=O)Nc2ccccc2-c2ccccc2)CC1)NCc1ccco1 | -1 | . | -1 | . | 7 | 17 | .
O=C(CCn1c(=S)[nH]c2cc3c(cc2c1=O)OCO3)N1CCc2ccccc2C1 | . | -1 | . | 1 | . | . | .
CCOC(=O)Cn1c(S(=O)(=O)Cc2ccc(F)cc2)nc(-c2ccccc2)c1-c1ccccc1 | . | -9 | . | 13 | . | . | .
COc1ccccc1NC(=O)Cc1noc(CSc2nnc(C)s2)n1 | 4 | 46* | 8 | -50 | -17 | -3 | -2
Cc1cc(C)n2nc(SCn3nnc4ccccc4c3=O)nc2n1 | -10 | -3 | 10 | 0 | 11 | -8 | .
CC1=C(C(N)=O)C(c2ccccn2)n2nc(SCc3ccccc3Cl)nc2N1 (stereo unspecified) | -5 | 8 | -19 | -10 | 2 | -1 | .
CC(=O)N1c2c(cc(Br)cc2S(=O)(=O)NCC2COc3ccccc3O2)CC1C (stereo unspecified) | -11 | 38* | 9 | -33 | 3 | 15 | -3
c1ccc(-n2nc3c(ccc4cnnc43)[nH]2)cc1 | 2 | 1 | -5 | -2 | 3 | -2 | .
COc1ccc(C(=O)NCCCN2CCOCC2)cc1OC | . | 44* | . | -41 | . | . | 6
Cc1cc(=O)oc(C)c1C(=O)OCC(=O)c1ccc(Cl)cc1 | . | -2 | . | 4 | . | . | .
O=C1COc2ccc(OCc3ccc(F)cc3)cc21 | 2 | 6 | 5 | -8 | 9 | 20 | .
O=C(CCCC1=NS(=O)(=O)c2ccccc2N1)N1CCN(c2ccccc2)CC1 | -9 | 40* | 7 | -41 | -1 | 9 | 3
Cc1cccc(N2C(=O)CC(N3CCN(c4cccc(C(F)(F)F)c4)CC3)C2=O)c1 (stereo unspecified) | -14 | -4 | 7 | 8 | -3 | 4 | .
Nc1cc(N)nc(SCC(=O)c2ccccc2)n1 | . | 43* | . | -40 | . | . | 4
O=C(Nc1nccs1)c1cnccn1 | -6 | -1 | 6 | -2 | 1 | 11 | .
CC(Sc1ccc(Cl)cc1)C(=O)NCc1cccnc1 (stereo unspecified) | . | 37* | . | -38 | . | . | 6
SMILES | Cdc25B inh | LYP act | FXIa inh mix | LYP inh 2 | FXIIa mix inh | DUSP1 inh | LYP act confirm | others
CC(=O)[C@@H]1[C@@H]2C(=O)N(c3ccc(F)c(Cl)c3)C(=O)[C@@H]2C2c3ccccc3C=CN21 (stereo partly specified) | 14 | . | 1 | . | 7 | 20 | . | Redox H2O2=>50
FC(F)(F)c1ccc(N2CCOCC2)c(Nc2nc3ccccc3n3cnnc23)c1 | -10 | -5 | -9 | 4 | -7 | 61* | . | Redox H2O2=>50
CCOc1ccc(N2CC(C(=O)OC)CC2=O)cc1 (stereo unspecified) | -25 | -13 | 1 | 10 | -20 | -12 | .
C#CCn1c(S(=O)(=O)Cc2ccc(F)cc2)nc(-c2ccccc2)c1-c1ccccc1 | . | 45* | . | -49 | . | . | -7
Cc1nn(Cc2ccccc2)c2c1C(c1cccc(Cl)c1)C(C#N)=C(N)O2 (stereo unspecified) | . | -16 | . | 15 | . | . | .
CCn1c(SCC(=O)Nc2ccc3c(c2)OCCO3)nnc1-c1ccco1 | -5 | -7 | 11 | 6 | -16 | 3 | .
O=C(CCCSc1nc2sc3c(c2c(=O)[nH]1)CCC3)NCCO | 3 | -5 | 7 | 8 | 6 | -11 | .
CCc1onc(C)c1C(=O)Nc1cc(C)ccc1OC | . | 40* | . | -44 | . | . | -4
COc1ccc(Br)cc1/C=N/NC(=O)c1ccc(COc2ccc3c(c2)CCC3)o1 | . | -5 | . | 7 | . | . | .
CC1=C(C(N)=O)C(c2cccnc2)n2nc(SCc3ccccc3Cl)nc2N1 (stereo unspecified) | -14 | 46* | 2 | -48 | 7 | -13 | 3
Cc1cc(NC(=O)c2ccc(S(=O)(=O)N3CCCC3)cc2)nc2c1c(=O)oc1ccccc12 | 0 | -4 | 1 | 1 | -14 | 67* | . | Redox H2O2=>50
Cc1ccccc1CS(=O)(=O)CCC(=O)NCCCN1CCN(c2ccccc2F)CC1 | 2 | 22 | -3 | -23 | 28 | 6 | .
CCOC(=O)c1ccc2c(c1)C1C=CCC1C(C(=O)O)N2 (stereo unspecified) | 27 | . | 0 | . | 4 | 57* | . | Redox H2O2=>50
CC(C)(C)c1ccc(-c2nnc(SCCN3C(=O)c4ccccc4C3=O)o2)cc1 | . | 0 | . | 1 | . | . | .
Cc1cccc(CSc2ncc(CO)n2C)c1 | . | 38* | . | -41 | . | . | -4
COc1ccc(Cn2c(C)nc3c(c2=O)c2nc4ccccc4nc2n3Cc2ccco2)cc1 | 7 | . | 7 | . | 0 | 40 | . | Redox H2O2=>50
CCOc1cc(S(=O)(=O)NCc2ccccn2)ccc1Cl | . | 37* | . | -39 | . | . | -6
CC(=O)Nc1nc(C2COc3ccccc3O2)cs1 (stereo unspecified) | . | 41* | . | -38 | . | . | 2
OCCOc1ccc(C2=NCCO2)cc1 | -1 | 38* | 1 | -39 | 3 | 14 | -1

High-throughput results from PubChem.
